In PubChem BioAssay AID463173 (ICCB-Longwood Screening Facility, Harvard Medical School, 2010):
The whole screen tested about 52,000 compounds, of which about 4,300 (8.3%) were called active. Cut-off read from the data, not from the text of the source: active = survival mostly below about 52% (no sharp cut-off); inactive = mostly above about 56%. The full list was thinned out, with actives kept by preference.

Tested on: DeltatarO mutant
Assay: growth inhibition of S. aureus wild type versus tarO mutant, primary screen, teichoic acid synthesis inhibitors, RN4220, OD600 (AID 463173)
Settings: OD600, 18 h, hits give low values, screened at 18.75 µg/mL (by protocol)

Row | Compound | survival
1 | Cc1ccc(C2c3cccn3CCN2S(=O)(=O)c2ccc([N+](=O)[O-])cc2)cc1 (stereo unspecified) | 99% (inactive)
2 | Cc1ccc(S(=O)(=O)c2c(Nc3ccc(C)c(C)c3)sc(C(=O)c3ccc4c(c3)OCO4)c2N)cc1 | 125% (inactive)
3 | Cc1ccc(-n2ncc(C(=O)NCc3ccccn3)c2C2CCN(C(=O)OC(C)(C)C)CC2)cc1C | 102% (inactive)
4 | CCOC(=O)c1cccc(NC(=O)c2cn(-c3cccc(OC)c3)c(=O)c3ccccc23)c1 | 60% (inactive)
5 | CCOC(=O)Cn1nnc(-c2ccccc2)n1 | 95% (inactive)
6 | O=C(COc1ccccc1Cl)Nc1nc(-c2ccc(F)cc2)ns1 | 55% (inactive)
7 | CC1CC(C)CN(C(=O)c2ccc(Cl)cc2)C1 (stereo unspecified) | 96% (inactive)
8 | Cc1c(Cl)ccc2sc(N3CCN(C(=O)c4ccco4)CC3)nc12 | 69% (inactive)
9 | COc1cc(CNCCSc2nnnn2C)ccc1OCc1c(F)cccc1Cl | 58% (inactive)
10 | Cc1cccc(N2CCN(C(=O)c3ccc4c(Cl)c5c(nc4c3)CCCC5)CC2)c1C | 93% (inactive)
11 | Cc1ccccc1Nc1nn2c(=O)c3ccc(C(=O)NCc4cccs4)cc3nc2s1 | 72% (inactive)
12 | Cc1ccc2nc(-c3cccs3)c(Nc3ccc4c(c3)OCCO4)n2c1 | 99% (inactive)
13 | Cc1ccccc1C(=O)Nc1sc2c(c1C(=O)N1CCC(C)CC1)CCC(C)C2 (stereo unspecified) | -3% (active)
14 | CC(=O)c1ccc(NC(=O)c2cc(-c3ccc(Cl)c(Cl)c3)on2)cc1 | 47% (active)
15 | CCOc1ccc(-c2nn(-c3ccc(F)cc3)c3c2cnc2ccc(F)cc23)cc1 | 81% (inactive)
16 | Cc1ccccc1CNC(=O)c1oc2c(c1C)-c1nn(Cc3ccc(Cl)cc3)cc1CC2 | 73% (inactive)
17 | Cc1cccc(-c2nc3c(cnn3-c3ccccc3)c(=O)n2-c2ccc(Br)cc2)c1 | 139% (inactive)
18 | COc1cccc(CNC(=O)c2ccc3c(Cl)c4c(nc3c2)CCCC4)c1 | 49% (active)
19 | O=C(CCCCCn1c(=O)c2sccc2n(CC(=O)Nc2cccc(Cl)c2)c1=O)NCc1ccc2c(c1)OCO2 | 57% (inactive)
20 | O=C(CC1N=C2c3ccccc3N=C(SCc3ccccc3Cl)N2C1=O)NCc1cccs1 (stereo unspecified) | 66% (inactive)
21 | CCOC(=O)c1c(NC(=O)c2cc(C)on2)sc(C)c1C | 47% (active)
22 | CCCCC(CC)CNC(=O)CCCc1nnc2n(CCC)c(=O)c3sccc3n12 (stereo unspecified) | 75% (inactive)
23 | O=C1CN(C(=O)c2ccccc2)C(c2ccc(F)cc2)c2cc(Br)ccc2N1 (stereo unspecified) | 60% (inactive)

Row | Compound | survival
24 | COc1ccc(-c2c(C)nn3c(-c4ccccc4)cc(-c4ccccc4)nc23)cc1OC | 96% (inactive)
25 | Cc1nc2ccn(Cc3cccs3)c(=O)c2cc1C(=O)NCc1ccccc1 | 78% (inactive)
26 | COc1ccc(C(=O)N(Cc2ccco2)Cc2ccco2)cc1 | 58% (inactive)
27 | CC(C)c1nc2ccccc2c(=O)[nH]1 | 91% (inactive)
28 | Cc1ccc(-c2ccc(=O)n(C(C)C(=O)Nc3ccccc3Cl)n2)cc1C (stereo unspecified) | 66% (inactive)
29 | Cc1nc(-c2ccccc2)sc1CCNC(=O)C(=O)Nc1ccc(F)c(Cl)c1 | 6% (active)
30 | COc1ccc(CN2CCN(c3ncnc4sc5c(c34)CC(C)CC5)CC2)cc1F (stereo unspecified) | 83% (inactive)
31 | CCOc1ccc(NC(=O)CC2C(=O)N(c3ccc(OC)cc3)C(=O)N2C2CCCCC2)cc1 (stereo unspecified) | 110% (inactive)
32 | O=C(Nc1cc(F)ccc1F)c1ccc(CN2CC(=O)N3CCCCC3C2=O)cc1 (stereo unspecified) | 92% (inactive)
33 | CC1CCCCN1CC(=O)N1CCCc2c1c(=O)oc1ccc(OCc3ccccc3)cc21 (stereo unspecified) | 77% (inactive)
34 | CCOC(=O)c1c(C)[nH]c(C)c1S(=O)(=O)N(C)CC(=O)Nc1cccc(Cl)c1C | 73% (inactive)
35 | O=C(NCc1ccccc1)C(=O)NCC(c1ccco1)S(=O)(=O)c1ccccc1 (stereo unspecified) | 76% (inactive)
36 | Cc1ccc(OCC(=O)Nc2ccc3nc(SCC(=O)Nc4ccc(C)cc4C)sc3c2)cc1 | 73% (inactive)
37 | COc1cccc(C2C(C(=O)Nc3ccccc3)=C(C)Nc3nc(-c4ccccc4)nn32)c1 (stereo unspecified) | 57% (active)
38 | O=c1sc2ccccc2n1CCCOc1ccccc1 | 105% (inactive)
39 | Cc1nn(C(C)C(=O)Nc2ccc(C(C)C)cc2)c(=O)c2c1sc1ccccc12 (stereo unspecified) | 58% (active)
40 | COc1ccc(OCCn2cc(C(=O)C3CCCCC3)c3ccccc32)cc1 | 13% (active)
41 | O=C(CN1C(=O)CC(c2ccco2)Sc2ccccc21)Nc1cccc(C(F)(F)F)c1 (stereo unspecified) | 103% (inactive)
42 | O=C(Nc1ccccc1)C(Cc1ccccc1)N1Cc2ccccc2C1=O (stereo unspecified) | 77% (inactive)
43 | Fc1cc(Br)ccc1Nc1c2c(nc3nc(-c4cccs4)nn13)CCCC2 | 8% (active)
44 | Cc1nn(-c2ccc(F)cc2)c(-n2cccc2)c1C(=O)NCCc1ccc(Cl)cc1 | 68% (inactive)
45 | COC(=O)c1ccc(NC(=O)c2cccc3c2C(=O)N(C2CCCCC2)C3)cc1 | 80% (inactive)
46 | COc1ccc(NC(=O)Cn2ccn(-c3ccc(C)c(C)c3)c(=O)c2=O)cc1Cl | 72% (inactive)

Row | Compound | survival
47 | O=C(Cn1nc2c(cc1=O)CCCC2)Nc1ccc(F)cc1F | 118% (inactive)
48 | CSc1ccc(CNC(=O)CCn2ccc3cc(S(=O)(=O)N4CCC(C)CC4)ccc32)cc1 | 88% (inactive)
49 | Cc1cc2c(cc3c(SCC(=O)Nc4ccc(Cl)cc4F)nncn32)o1 | 36% (active)
50 | CCn1cc(C(=O)NCC(C)C)c(=O)c2cc(F)c(N3CCN(C(=O)c4ccco4)CC3)cc21 | 76% (inactive)
51 | O=C(COc1ccc(F)cc1)Nc1nnc(S(=O)(=O)N2CCc3ccccc32)s1 | 17% (active)
52 | COCc1nc2ccccc2n1CCOc1cccc(C)c1 | 39% (active)
53 | COc1ccc(OC)c(CNC(=O)c2nn(C)c3c2CS(=O)(=O)c2ccccc2-3)c1 | 74% (inactive)
54 | O=C(CN1C(=O)CSc2ccc(S(=O)(=O)N3CCCC3)cc21)NCc1ccccc1Cl | 87% (inactive)
55 | O=C(NCCSc1c[nH]c2ccccc12)c1ccc(Cl)cc1 | 47% (active)
56 | COc1ccc2oc(=O)cc(CN3CCN(c4ccccc4F)CC3)c2c1 | 72% (inactive)
57 | COc1cc(OC)c(NC(=O)NCCn2nnc3cc(S(=O)(=O)N(C)C)ccc32)cc1Cl | 88% (inactive)
58 | CCOC(=O)c1cc2c(ccn2-c2ccc(F)cc2)n1CC(=O)N1C(C)CCCC1C (stereo unspecified) | 103% (inactive)
59 | O=C(O)CCc1ccc(-c2ccc(F)cc2)n1CCC(=O)O | 103% (inactive)
60 | O=C(Cc1cccs1)NC1CC(=O)N(c2ccccc2)C1 (stereo unspecified) | 88% (inactive)
61 | CC(=O)Nc1cccc(-c2nc3ccccc3o2)c1 | 107% (inactive)
62 | Cc1ccc(CN(C(=O)Nc2cccc(Cl)c2)c2ccccn2)cc1 | 40% (active)
63 | Cc1ccccc1NC(=O)CSc1nc2c(c(=O)n(C)c(=O)n2C)n1Cc1ccccc1F | 56% (inactive)
64 | Cc1ccccc1NS(=O)(=O)c1nnc(NC(=O)c2ccccc2C)s1 | 76% (inactive)
65 | COc1ccc(-n2ccn(CC(=O)Nc3ccccc3C(F)(F)F)c(=O)c2=O)cc1OC | 80% (inactive)
66 | Cc1ccc2nc(-c3ccncc3)c(Nc3ccccc3C)n2c1 | 103% (inactive)
67 | CCC1CN(C(=O)NCc2ccc(F)cc2)c2cc(Cl)ccc2O1 (stereo unspecified) | 39% (active)
68 | COc1cccc2sc(N(Cc3cccnc3)C(=O)c3ccc4c(c3)OCCO4)nc12 | 72% (inactive)
69 | O=C(NCCc1ccccc1)c1cc(-c2ccc(Cl)c(Cl)c2)on1 | 57% (inactive)

Row | Compound | survival
70 | CCCn1c2ccccc2c2cnn(CC(=O)NCC3CCN(Cc4ccc(C)cc4)CC3)c(=O)c21 | 17% (active)
71 | C/C=N/NC(=O)c1ccccc1 | 93% (inactive)
72 | CCCNC(=O)c1cc2n(n1)CCCN(Cc1ccc(C)cc1)C2=O | 131% (inactive)
73 | COc1cccc(CSc2nc3n(n2)C(c2cccnc2)C(C(=O)Nc2ccccc2C)=C(C)N3)c1 (stereo unspecified) | 74% (inactive)
74 | COc1ccc(-c2csc(NC(=O)C(C)C)n2)cc1 | 84% (inactive)
75 | Cc1ccc2oc(-c3ccc(C)c(NC(=O)/C=C/c4ccc(Cl)cc4)c3)nc2c1 | 90% (inactive)
76 | Cc1ccc(NC(=O)N2CCc3cc(S(=O)(=O)N4CCC(C)CC4)ccc32)cc1 | 96% (inactive)
77 | COc1cc(C2c3c(-c4ccccc4O)n[nH]c3C(=O)N2CCO)ccc1OCC(C)C (stereo unspecified) | 99% (inactive)
78 | CCCN1C(=O)C2(c3ccccc31)c1c(oc3ccccc3c1=O)C(=O)N2CCCOC(C)C (stereo unspecified) | 48% (inactive)
79 | Cc1ccc(C)c(CSc2ccc3nnc(CCNS(=O)(=O)c4ccccc4)n3n2)c1 | 75% (inactive)
80 | Cc1ccc(C)c(Cn2c3ccccc3c3cnn(CC(=O)NCC(C)c4ccccc4)c(=O)c32)c1 (stereo unspecified) | 72% (inactive)
81 | CCOCCCNC(=O)CN1C(=O)COc2ccc(S(=O)(=O)N3CCCCCC3)cc21 | 81% (inactive)
82 | O=C(CN1C(=O)c2ccccc2Sc2ccc(C(=O)N3CCOCC3)cc21)Nc1ccc(Cl)cc1F | 94% (inactive)
83 | Fc1cccc(NCc2ccccc2-c2nnc(-c3ccccc3Cl)o2)c1 | 110% (inactive)
84 | COc1ccc(NC(=O)c2sc3nc(C)c(C(=O)Nc4ccc(C)cc4C)c(-c4ccc(C)o4)c3c2N)cc1 | 51% (inactive)
85 | COc1cccc(CN(C(=O)c2oc3ccccc3c2C)C2CCS(=O)(=O)C2)c1 (stereo unspecified) | 69% (inactive)
86 | COc1ccc(CC(=O)Nc2sc3c(c2C(=O)Nc2ccc(C)cc2)CCCCC3)cc1 | 131% (inactive)
87 | Cc1ccccc1NC(=O)CCC(=O)N1CC(C)Sc2ccccc21 (stereo unspecified) | 64% (inactive)
88 | C=Cc1ccc(CN2C(=O)N(c3cccc(Cl)c3)S(=O)(=O)c3ccccc32)cc1 | 64% (inactive)
89 | Cc1ccccc1C1CC(=O)Nc2ccc3ccccc3c21 (stereo unspecified) | 93% (inactive)
90 | O=C(c1cccs1)N(Cc1cccnc1)c1nc2c(Cl)cccc2s1 | 82% (inactive)
91 | O=C1CC(c2nc3ccccc3n2CCC2CCCCC2)CN1c1ccccc1Cl (stereo unspecified) | 21% (active)
